Screening results as filed in PubChem BioAssay.
GALK inhibitor: qHTS Assay for Inhibitors of Human Galactokinase (GALK) | P51570 | Purified GALK, Kinase-Glo residual ATP luminescence | AID 1868, 2009 | Potency, µM (titrated, usually from 57.5 µM), inactives show at the top dose activity change, negative = inhibition, usual class: inhibitors | actives 0.007% (n = 270,000); further: potency means the concentration at half of the fitted maximal effect
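Human GALK (5 nM) with 35 uM ATP and 100 uM galactose in 20 mM HEPES pH 8.0, 5 mM MgCl2, 60 mM NaCl, 1 mM DTT, 0.01% BSA. After 1 h at room temperature, leftover ATP was read by Kinase-Glo Plus luminescence.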
PI4K2A block: qHTS for small molecular inhibitors of PI4K2A; Phosphatidylinositol 4-kinase type 2-alpha (Homo sapiens), Q9BTU6; actives 0.13% (n = 420,000); purified PI4K2A, ADP-Glo luminescence, 1 h; active compounds read low; activity change, negative = inhibition, % at 76.9 µM; in the data active means activity change below about -50%; inconclusive means mostly about -30% to -49%;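 further: -100% = wells without enzyme as full effect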
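ADP-Glo luminescence measured ADP generated by PI4K2A enzyme (4 ug/mL before mixing) with 1.2 mM PI substrate (pre-mix) and 300 microM ATP (pre-mix). Tris pH7.5 buffer with MgCl2, Triton X-100; 1 h reaction at ambient temperature.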
USP1 inh: Inhibitors of USP1/UAF1: Primary Screen; recombinant USP1/UAF1, Ub-Rhodamine cleavage fluorescence; Potency, µM (top dose mostly 57.1 µM), inactives show at the top dose activity change, negative = inhibition, hits mostly inhibitors; actives 0.23% (n = 390,000); AID 743255, 2014; further: potency means the concentration at half of the fitted maximal effect; nearly all actives have a fitted effect of over 60% in size
Target sequence (O94782 whole entry, looked up): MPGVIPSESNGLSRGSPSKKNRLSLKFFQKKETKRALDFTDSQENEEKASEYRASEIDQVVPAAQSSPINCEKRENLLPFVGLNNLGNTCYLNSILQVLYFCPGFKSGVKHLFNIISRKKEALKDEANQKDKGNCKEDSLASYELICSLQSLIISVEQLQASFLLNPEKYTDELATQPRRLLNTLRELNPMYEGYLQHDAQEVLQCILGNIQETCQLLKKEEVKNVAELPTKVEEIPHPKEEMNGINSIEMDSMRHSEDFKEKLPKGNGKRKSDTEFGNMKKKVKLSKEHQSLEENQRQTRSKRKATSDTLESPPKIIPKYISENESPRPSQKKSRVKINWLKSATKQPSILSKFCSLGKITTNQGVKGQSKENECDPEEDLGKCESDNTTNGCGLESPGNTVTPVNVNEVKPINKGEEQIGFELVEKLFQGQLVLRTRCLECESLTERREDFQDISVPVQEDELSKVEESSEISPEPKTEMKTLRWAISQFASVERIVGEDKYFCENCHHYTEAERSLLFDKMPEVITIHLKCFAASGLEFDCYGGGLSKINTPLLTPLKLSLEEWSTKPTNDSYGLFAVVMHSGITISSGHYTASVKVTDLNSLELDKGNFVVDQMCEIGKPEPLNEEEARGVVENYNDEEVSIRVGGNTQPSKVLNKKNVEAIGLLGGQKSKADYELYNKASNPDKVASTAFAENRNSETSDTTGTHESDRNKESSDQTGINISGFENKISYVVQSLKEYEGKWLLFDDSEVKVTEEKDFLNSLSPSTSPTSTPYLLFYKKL
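Step one: compound is pinned into 1nM USP1/UAF1 in HEPES pH 7.8 buffer with TCEP. Step two: 15 min room-temperature incubation. Step three: Ub-Rho (150nM final) starts cleavage, tracked by fluorescence over six one-minute reads.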
Coupling enz: qHTS Assay for Inhibitors of Fructose-1,6-bisphosphate Aldolase from Giardia Lamblia: Coupling assay counterscreen. coupling enzyme system counterscreen, AmpLite Red fluorescence. activity change, negative = inhibition, % at 58.2 µM, hits read low. actives 0.67% (n = 290,000); in the data active means activity change below about -30%
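Fluorescence at 525 nm excitation and 598 nm emission measured inhibition of the coupled detection system without aldolase. Compounds (at 57.5 uM final) were preincubated 10 min at room temperature with coupling enzyme reagent before a 20 min substrate/AmpLite Red step.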
Eya2 phos inh: qHTS Assay for Inhibitors of the Phosphatase Activity of Eya2. recombinant Eya2, OMFP fluorescence dephosphorylation (OMFP is methylfluorescein phosphate). Potency, µM (series often up to 76.9 µM), for inactives: top-dose activity, negative = inhibition, most hits filed as inhibitors. actives 0.006% (n = 330,000); further: potency means the concentration at half of the fitted maximal effect
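Eya2 protein (added as 0.2 uM solution) was preincubated with compound for 10 min at ambient temperature in 50 mM HEPES pH 7.5, 50 mM NaCl, 5 uM MgCl2, 0.05% BSA, 1 mM DTT. OMFP (added at 50 uM) then reacted 10 min; fluorescence read at 485/525 nm.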
USP2a block: qHTS Assay for Inhibitors of Ubiquitin-specific Protease USP2a Using CHOP2 as the Reporter | Ubiquitin carboxyl-terminal hydrolase 2 (Homo sapiens), O75604 | USP2 core, Ub-CHOP2 coupled fluorogenic reporter, 485/531 | Potency, µM (titrated, usually from 38.3 µM), for the others: at the highest dose activity change, negative = inhibition, usual class: inhibitors | actives 0.01% (n = 330,000) | AID 463254, 2010;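 further: potency means the concentration at half of the fitted maximal effect; plate controls were DMSO wells for no effect and full inhibition by NEM control for full effect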
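USP2 core (10nM final) preincubated 30min RT with compound in 20mM Tris-HCl pH 8.0, 2mM CaCl2, 2mM beta-mercaptoethanol, 0.05% CHAPS; 25nM Ub-CHOP2 plus 25nM reporter substrate added, fluorescence (Ex485/Em531) read after 60min.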
Numbers without * were called inactive; ? = inconclusive; · = no result given; ! = not confirmed by another sample. This is a sample that favours compounds with a hit; in the whole collection about 0.71% have one here. Unless noted, the call rests on the fitted dose curve; in most records, active means well fitted curve in the direction sought with a large enough effect; inconclusive means small, poorly fitted or top-dose-only effect, or another doubt; inactive means no such curve, though single readings can be large; an effect the other way counts as inactive or inconclusive. Unless noted, on the % scale 0 is the no-effect control and ±100 the full control effect.

SMILES	GALK inhibitor	PI4K2A block	USP1 inh	Coupling enz	Eya2 phos inh	USP2a block
CCOC(=O)c1c(C)[nH]c(C2=NNC(=Nc3ccc(OCC)cc3)SC2)c1C	-1%	-6	?	-10	-3%	-2%
Cn1c(SCC(=O)Nc2ccccc2-c2ccccc2)nnc1-c1cnccn1	·	-2	·	·	·	·
OC1(c2ccccc2)CCNCC1	·	2	·	·	·	·
C[n+]1cccc2cccc([O-])c21	?	?	6.3µM*	-45*	-10%	2%
COCCNC(=S)Nc1ccc2nsnc2c1	0%	?	-12%	-43*	-5%	2%
OC[C@H]1OC(O)[C@@H](O)[C@@H](O)[C@H]1O (some centres undefined)	·	·	·	-1	·	·
C[C@H](O/N=C1/[C@H]2O[C@@H]2[C@@H](O)[C@H]2[C@H]1CCn1c(=O)n(-c3ccccc3)c(=O)n12)c1cn([C@H](CO)Cc2ccccc2)nn1	·	·	·	2	·	·
Cn1c(=O)c(/C=C/c2ccccc2)nc2ccccc21	-1%	1	-17%	3	6%	3%
CCOC(=O)c1cnc2ccc(OCC)cc2c1NCc1cccnc1	1%	-8	-15%	-25	0%	2%
NC(Cc1ccccc1)C(O)c1ccco1 (centres undefined)	·	·	·	-2	·	·
COc1ccc(-c2csc(N3CCN(C(=O)c4ccco4)CC3)n2)cc1	2%	6	-20%	0	1%	11µM*
O=C(O)c1cccc(N2C(=O)c3cc([N+](=O)[O-])cc4cc([N+](=O)[O-])cc(c34)C2=O)c1	4%	-67*	-20%	-20	-4%	1%
Cc1cccc(-c2nnc(SCCC(=O)O)o2)c1	·	-60*	?	·	·	·
CN1c2cccc3cccc(c23)N(C)C1c1cccs1	-1%	0	?	-37*	0%	10%
CC(C)N(C(=O)Nc1ccc2nsnc2c1)C(C)C	2%	-68*	6.3µM*	-37*	-5%	21%
O=C(CSc1nnc(-c2ccccc2)n1Cc1ccco1)Nc1ccc(OCc2ccccc2)cc1	·	-18	·	·	·	·
CCOc1ccc(NC(=O)Nc2ccc3nsnc3c2)cc1	0%	0	-4%	-6	2%	0%
COc1ccccc1NC(=O)COC(=O)c1ccc([N+](=O)[O-])s1	5%	0	14µM*	1	15%	1%
CCCCN(CC)CCNC(=O)Cn1cc2c(n1)-c1c(oc(C(=O)N3CCCC3)c1C)CC2	12%	2	?	-31*	13%	-1%
CN=c1scc(C)n1/N=C/c1ccc(O)c(O)c1O	1%	-21	-8%	-59*	-14%	4%
O=C(O)c1ccc(NS(=O)(=O)c2ccc3c(c2)C(=O)c2ccccc2C3=O)cc1	-4%	-4	-17%	0	3%	0%
CC1Cc2cc(S(=O)(=O)NCc3ccc(F)cc3)ccc2N1C(=O)C1CCC1 (centres undefined)	·	-2	-19%	·	·	·
CCOc1ccc(/C=C(\C#N)C(=O)Nc2cccnc2)cc1	2%	5	-20%	-2	-5%	4%
CC(=O)N1N=C(c2ccccc2)OC1c1ccc([N+](=O)[O-])s1 (centres undefined)	3%	-21	25µM*	-27	-15%	-7%
CC1CCCN(C2=C(Cl)C(=O)N(c3cccc(Cl)c3)C2=O)C1 (centres undefined)	1%	2	-4%	12	-3%	1%
SMILES	GALK inhibitor	PI4K2A block	USP1 inh	Coupling enz	Eya2 phos inh	USP2a block
Oc1ccc(NCc2ccccc2OCc2ccccc2F)cc1	4%	?	?	-52*	8%	-1%
CC(C)(C)c1cc[n+](C2=C([O-])c3ccccc3C(=O)/C2=N\S(=O)(=O)c2cccs2)cc1	2%	-15	?	-57*	-12%	-1%
Cc1c(C(=O)N/N=C/c2ccc(-c3ccccc3[N+](=O)[O-])o2)sc(N)c1C#N	1%	-5	-23%	-33*	-10%	4%
CCOC(=O)c1nn(-c2ccc(C)c(C)c2)c(=O)c2c(N)scc12	-1%	?	-21%	-49*	7%	2%
NC(CO)C(=O)NNCc1ccc(O)c(O)c1O (centres undefined)	-1%	-2	?	-53*!	1%	8%
O=C(NCc1ccc(F)cc1)C(=O)NCC(c1cccs1)S(=O)(=O)c1cccs1 (centres undefined)	·	0	?	·	·	·
Cc1[nH]cnc1-c1ccc(Cl)cc1	·	2	·	·	·	·
FC(F)c1nc2ccccc2[nH]1	1%	1	-4%	3	-6%	3%
COc1ccc2cc3c(N)c(C(=O)NCc4ccco4)sc3nc2c1	-3%	-57*	?	-2	-21%	9%
COC(=O)[C@@]12CCCCC3=C1N(CCC3)C(=O)[C@H]2CC(=O)N1CCSCC1	·	-12	·	·	·	·
CCC(C)N(C(=O)c1ccc(CNC(=O)c2cccc(Br)c2)cc1)C(C)CC (centres undefined)	·	3	·	·	·	·
C=CCN1C=C2C(=O)C(C)(OC(=O)c3cccs3)C(=O)C=C2C=C1CCCC(=O)OC (centres undefined)	-2%	-9	?	-7	-5%	11%
O=C(c1ccccc1Cl)N(C(=O)c1ccccc1Cl)c1nccc(-c2cccs2)n1	1%	-2	-17%	-42*	4%	0%
CC(=NCc1cccnc1)C1=C(O)c2ccccc2C1=O	0%	-54*	-16%	4	-12%	2%
O=C(COC(=O)c1ccc(S(=O)(=O)NCc2ccco2)cc1)Nc1ccccc1	·	6	-16%	·	-23%	2%
COC(=O)[C@]12C[C@H](CC(=O)N3CCSCC3)C(=O)N(Cc3ccco3)C1=C[C@H](C1CCCC1)O[C@@H]2C	·	1	·	·	·	·
CC1(C)OC(C)(C)/C(=C/Nc2ccc(O)cc2)C1=O	0%	-13	?	-44*	15%	0%
O=C(OCC1OC(OC(=O)c2cc(O)c(O)c(OC(=O)c3cc(O)c(O)c(O)c3)c2)[C@@H](OC(=O)c2cc(O)c(O)c(OC(=O)c3cc(O)c(O)c(O)c3)c2)C(OC(=O)c2cc(O)c(O)c(OC(=O)c3cc(O)c(O)c(O)c3)c2)C1OC(=O)c1cc(O)c(O)c(OC(=O)c2cc(O)c(O)c(O)c2)c1)c1cc(O)c(O)c(OC(=O)c2cc(O)c(O)c(O)c2)c1 (some centres undefined)	·	·	·	-23	·	·
CCc1cc[n+](-c2nc([O-])sc2C=O)cc1	0%	-11	-14%	-38*	3%	23%
O=C1C(Cl)=C(NCc2ccco2)C(=O)c2ccccc21	·	-15	?	·	·	·
O=c1ccn(-c2cccc(C(F)(F)F)c2)nc1-c1ccn(-c2ccccc2F)n1	2%	16	-11%	-43*	-12%	1%
